Screening data deposited in PubChem BioAssay by National Center for Advancing Translational Sciences (NCATS).
SW480 rereplic: A quantitative high throughput screen for small molecules that induce DNA re-replication in SW480 colon adenocarcinoma cells. SW480 DNA re-replication, Hoechst DNA content imaging, 48 h. Potency, µM (series often up to 46.1 µM), usual class: activators. 1.8% of 340,000 active. AID 624297, 2012; note: nearly all actives have a fitted effect of over 55% in size
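Hoechst fluorescence of nuclei (405 nm excitation, 500-530 nm emission) measured by plate-scanning imager after 48 hr compound exposure at 37 C; re-replication scored as increased number of nuclei with elevated intensity.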
RORg inh: qHTS for inhibitors of ROR gamma transcriptional activity; Nuclear receptor ROR-gamma (Mus musculus), P51450; Drosophila S2 Gal4-RORgamma UAS-luciferase reporter, 20 h; Potency, µM (highest dose often 53.6 µM), most hits filed as inhibitors; 5.4% of 310,000 active; AID 2551, 2010; note: nearly all actives have a fitted effect of over 60% in size
Target sequence (P51450 whole entry, looked up, the tested form may be a part): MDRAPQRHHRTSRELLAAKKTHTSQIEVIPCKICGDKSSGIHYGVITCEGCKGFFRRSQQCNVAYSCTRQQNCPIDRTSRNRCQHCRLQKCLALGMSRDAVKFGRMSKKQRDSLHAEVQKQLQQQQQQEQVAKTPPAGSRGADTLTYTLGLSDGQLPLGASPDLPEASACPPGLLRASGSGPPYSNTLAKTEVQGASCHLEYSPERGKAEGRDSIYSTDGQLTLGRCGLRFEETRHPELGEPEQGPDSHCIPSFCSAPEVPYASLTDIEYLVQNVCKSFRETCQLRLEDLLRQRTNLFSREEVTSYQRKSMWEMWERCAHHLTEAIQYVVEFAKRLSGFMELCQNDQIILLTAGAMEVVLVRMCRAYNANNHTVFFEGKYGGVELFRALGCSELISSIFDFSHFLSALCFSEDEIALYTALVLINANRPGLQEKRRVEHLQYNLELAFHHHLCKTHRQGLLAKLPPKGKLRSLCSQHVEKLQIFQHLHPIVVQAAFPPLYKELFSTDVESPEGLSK
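Luciferase reporter read in Schneider cells carrying Gal4-RORγ (mouse) and UAS-Photinus luciferase; cells given compound 1 h before 700 uM copper sulfate induction, then incubated 20 h at ambient temperature.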
VP16 counter: VP16 counterscreen qHTS for inhibitors of ROR gamma transcriptional activity. Drosophila S2 Gal4-VP16 UAS-luciferase, luminescence, 20 h. Potency, µM (top dose mostly 53.6 µM), usual class: inhibitors. 3.5% of 310,000 active. AID 2546, 2010;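 note: Gal4-VP16 expression switched on by copper sulfate through the metallothionein promoter; nearly all actives have a fitted effect of over 50% in size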
MCF10A rerep: A quantitative high throughput screen for small molecules that induce DNA re-replication in MCF 10a normal breast cells; AID 624296, 2012; Potency, µM (series often up to 46.1 µM), usual class: activators; MCF 10A DNA re-replication, Hoechst nuclear intensity, 48 h; 2.9% of 350,000 active; note: nearly all actives have a fitted effect of over 50% in size
IL1B secr inh: qHTS for Inhibitors of Inflammasome Signaling: IL-1-beta AlphaLISA Primary Screen. THP-1 LPS/ATP IL-1B secretion, AlphaLISA, 16 h; stronger effect = lower value. 4.7% of 360,000 active. activity change, % at 57.5 µM. AID 743279, 2014; in the data active = activity change below about -50%; inconclusive = mostly about -30% to -49%
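Secreted IL-1B measured by AlphaLISA bead assay after 16 h compound exposure of THP-1 cells; compounds (final up to 57.5 uM) added 1 h before LPS (250 ng/mL) and ATP (1.25 mM) stimulation; lower signal means less secretion.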
Hits are given with their value; i = inactive; ? = inconclusive; nt = no result shown; ! = not active in a repeat; [ ] = another dose, or the depositor's remark. A selection: hits, their analogues and other compounds. The true share with any hit is near 11%. Unless noted, calls come from the whole dose curve; as a rule, active = well fitted curve in the direction sought with a large enough effect; inconclusive = small, poorly fitted or top-dose-only effect, or another doubt; inactive = no such curve, though single readings can be large; an effect the other way counts as inactive or inconclusive.

SMILES	SW480 rereplic	RORg inh	VP16 counter	MCF10A rerep	IL1B secr inh
O=C(CCCSc1nc2ccccc2s1)NC1=NCCS1	i	0.89µM	4.5µM	i	i
Cc1ccc(NC(=O)c2cc(N3C(=O)C=CC3=O)ccc2N2CCOCC2)cc1	?	7.1µM	7.9µM	13µM	-63
COc1ccc(C(C(=O)NC2CCCC2)N(Cc2ccco2)C(=O)c2snc(C(N)=O)c2N)cc1OC (configuration not stated)	i	i	i	i	-59
O=C(c1cccs1)N1C[C@@H](n2cc(C3CC3)nn2)[C@H](O)C[C@@H]1c1ccccc1	nt	nt	nt	nt	i
CCOC(=O)CSCC(=O)N1N=C(c2cccs2)CC1c1ccc(F)cc1 (configuration not stated)	nt	i	i	i	i
Cc1ccc(-c2nc(CS(=O)CC(=O)NCCCc3ccccc3)c(C)o2)cc1 (configuration not stated)	i	i	i	i	i
Cc1ccccc1OCCC(=O)OCC(=O)N1CCN(S(=O)(=O)c2ccc(Cl)cc2)CC1	i	nt	nt	i	i
COc1cccc(C(=O)Nc2cccc3ccccc23)c1OC	i	i	i	i	i
Oc1ccc(C(=S)N2CCN(c3cccc(Cl)c3)CC2)cc1	?	i	i	?	-93.1
COc1ccc(-n2ncc3c(N4CCN(c5cccc(C)c5C)CC4)ncnc32)cc1	i	i	i	i	i
CCCCN1CC(COCc2ccccc2)Oc2cccc(Oc3ccc(C)cc3)c2S1(=O)=O (configuration not stated)	i	nt	nt	i	i
CCOc1ncccc1C(=O)OCC(=O)NC1CCCCCC1	i	nt	nt	i	i
O=C(NC(=S)Nc1ccc2c(c1)OCCO2)c1ccco1	i	?	?	i	i
Nn1cnc2scc(-c3ccco3)c2c1=O	i	i	i	i	i
C[C@@H]1CCCN1[C@H]1CS(=O)(=O)N[C@@H]1COCc1ccccc1	nt	nt	nt	nt	i
COc1ccc(N2CCN(C(=O)COC(=O)CCOc3ccc(C)cc3)CC2)cc1	i	nt	nt	i	i
COc1cccc(C(=O)N2C(C(C)C)COc3cc(Br)ccc3S2(=O)=O)c1 (configuration not stated)	nt	nt	nt	nt	i
O=c1c2c(nc3c(-c4ccccc4)c[nH]n13)CCC2	i	6.3µM	?	i	i
COc1ccc(CNCC(O)(c2ccccc2)c2ccc(F)cc2)cc1OC (configuration not stated)	?	i	?	?	-88.4
Cc1cccc(NCc2nc3ccccc3n2C)c1	i	i	i	i	i
COc1ccc(C(=O)Sc2ccc(Cl)cc2)cc1OC	i	?	i	i	-84
COc1ccccc1/C=C/C(=O)Nc1cccc(S(=O)(=O)NC2=NCCCCC2)c1	?	?	i	i	-57
COc1ccc(Cn2c(N)c(C#N)c3nc4ccccc4nc32)cc1OC	10µM	i	i	?	i
CCC(c1nnnn1CS(=O)(=O)c1ccc(C)cc1)N1CCN(c2nc3ccccc3s2)CC1 (configuration not stated)	?	i[10 µM]	i	?	-55
C/C(=N\OCc1nc2ccccc2c(=O)n1/N=C/c1cc([N+](=O)[O-])ccc1O)c1ccccc1	i	10µM	?	i	i
SMILES	SW480 rereplic	RORg inh	VP16 counter	MCF10A rerep	IL1B secr inh
Cc1[nH]nc(Nc2ccccc2)c1[N+](=O)[O-]	i	i	i	i	i
O=C(CCN1CCN(c2ccccc2)CC1)N/N=C/c1ccccc1OC(F)F	3.26µM	11.2µM	?	i	i
COc1ccc(N2CC(C(=O)Nc3nc4ccc(F)cc4s3)CC2=O)c(OC)c1 (configuration not stated)	i	i	i	i	i
N=c1c2c(-c3ccccc3)c(-c3ccccc3)n(Cc3ccccc3)c2ncn1CCO	?	i	i	?	-107.4
COc1ccccc1CNCc1ccc(OC)c2ccccc12	i	nt	nt	i	-81.9
CCCCCC(=O)NC(=S)Nc1cccc(C(C)=O)c1	i	2.8µM	?	i	i
Oc1c(C(c2ccccc2)N2CCOCC2)ccc2ccccc12 (configuration not stated)	?	nt	nt	16.4µM	-98.7
